PubChem BioAssay (Tox21)
Several values for one entry are separate records, joined by “and”; a condition that tells them apart may be missing. Identical values can stand only once. A number with no mark means an inactive call. Where a call stands in place of a potency, no number is given. Some structures have more than one record in an assay (separate samples or runs), and their calls can disagree. Activity calls are given as the source filed them. The call rests on the fitted dose curve; in most records, active means well fitted inhibition curve with a large enough effect in the repeat runs (not every such curve was filed as active); inconclusive means weak or mixed curves; inactive means flat fitted curve, though single readings scatter.

target: Thyrotropin-releasing hormone receptor (Homo sapiens) (UniProt P34981); test: qHTS assay to identify small molecule antagonists of the thyrotropin-releasing hormone receptor (TRHR) signaling pathway (AID 1346877); details: TRHR-HEK293, TRH-induced calcium fluorescence, antagonist mode; series mostly up to 51.3 µM
Sequence (P34981 whole entry, looked up): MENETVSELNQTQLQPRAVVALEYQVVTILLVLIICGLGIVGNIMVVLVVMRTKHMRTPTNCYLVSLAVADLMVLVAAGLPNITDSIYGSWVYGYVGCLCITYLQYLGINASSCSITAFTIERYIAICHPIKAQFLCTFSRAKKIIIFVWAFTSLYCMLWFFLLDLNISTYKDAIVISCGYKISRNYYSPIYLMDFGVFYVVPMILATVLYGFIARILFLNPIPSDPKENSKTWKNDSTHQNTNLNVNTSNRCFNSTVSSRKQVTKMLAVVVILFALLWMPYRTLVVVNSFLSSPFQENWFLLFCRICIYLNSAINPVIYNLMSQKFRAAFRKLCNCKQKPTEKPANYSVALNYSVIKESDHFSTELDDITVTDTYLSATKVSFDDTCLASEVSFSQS
Source text: National Center for Advancing Translational Sciences [NCATS]
NIH Chemical Genomics Center [NCGC]
U.S. Environmental Protection Agency [EPA]
National Institutes of Environmental Health Sciences [NIEHS]
National Toxicology Program [NTP]
U.S. Food and Drug Administration [FDA]
Thyrotropin-releasing hormone (TRH) receptor (TRHR) is a G-protein-coupled receptor which binds the tripeptide thyrotropin releasing hormone. TRHR is found in the brain and, when bound by TRH, acts (through phospholipase C) to increase intracellular inositol trisphosphate. It plays a crucial role in the anterior pituitary where it controls the synthesis and secretion of thyroid stimulating hormone and prolactin. The TRHR-Hek293 assay is a cell-based assay, and it has the potential to screen G protein-coupled receptors. A compound/drug can either activate (agonist) or suppress (antagonist) GPCRs that can be monitored by levels of intracellular calcium. In this assay, the Tox21 10K compound library was screened to identify potential TRHR antagonists.
Tox21 Assay Protocol Summary:
The TRHR-Hek293 cells were dispensed at 1500cells/4uL/well in 1536-well black-clear bottom plates using a Multidrop dispenser. After the assay plates were incubated at a 37 C/5% CO2 incubator for 18 hours, 4 uL of Dye-Loading Solution was added to each well. The plates were incubated at 37 C for 2 hours. For agonist mode, 23 nL of compounds dissolved in DMSO, positive controls or DMSO only was transferred to the assay plate by a pin tool. The fluorescence intensity in the plates was measured using FDSS 7000EX kinetic plate reader for 3 min at 1 sec intervals. For antagonist mode, 23 nL of compounds dissolved in DMSO, positive controls or DMSO only was transferred to the assay plate by a pin tool. After 5 min incubation at room temperature, 1 uL of TRH was added on the top of the cell/compound mixtures to achieve a final agonist concentration of 1 nM. The fluorescence intensity in the plates was measured using FDSS 7000EX kinetic plate reader for 3 min at 1 sec intervals. Each test compound was measured at 15 concentrations and in triplicates.
Potency means the concentration at half of the fitted maximal effect.

SMILES | Potency | activity, negative = inhibition
OC1CCCCCCCCCCC1 | inactive | 
COC(=O)Nc1nc2ccc(S(=O)c3ccccc3)cc2[nH]1 (stereo not given) | inactive | 
CNCCCC12CCC(c3ccccc31)c1ccccc12 | inactive | 
CN(C)c1nc(N(C)C)nc(N(C)C)n1 | inactive | 
CCCc1c(OCCCCc2nn[nH]n2)ccc(C(C)=O)c1O | inactive | 
Cc1cc2nc3c(=O)[nH]c(=O)nc-3n(C[C@H](O)[C@H](O)[C@H](O)CO)c2cc1C | 33.5 µM (active) and 19.8 µM (active) | -21.3% [at 10.5 µM]
c1ccncc1 | inactive | 
CCCC(=O)O | inactive | 
c1ccc2cc(Nc3ccc(Nc4ccc5ccccc5c4)cc3)ccc2c1 | inactive | 
O=CCc1ccccc1 | inactive | 
CCCCC(CC)COP(=O)(OCC(CC)CCCC)OCC(CC)CCCC (stereo not given) | inactive | 
COc1c(Cl)c(Cl)c(Cl)c(Cl)c1Cl | inactive | 
CN(C)CCC=C1c2ccccc2CCc2ccccc21 | inactive | 
OC[C@H]1O[C@@H]2O[C@H]3[C@H](O)[C@@H](O)[C@@H](O[C@H]4[C@H](O)[C@@H](O)[C@@H](O[C@H]5[C@H](O)[C@@H](O)[C@@H](O[C@H]6[C@H](O)[C@@H](O)[C@@H](O[C@H]7[C@H](O)[C@@H](O)[C@@H](O[C@H]8[C@H](O)[C@@H](O)[C@@H](O[C@H]1[C@H](O)[C@H]2O)O[C@@H]8CO)O[C@@H]7CO)O[C@@H]6CO)O[C@@H]5CO)O[C@@H]4CO)O[C@@H]3CO | inactive | 
C/C=C/C(=O)O | inactive | 
CC(C)(C)NC(=O)[C@H]1CC[C@H]2[C@@H]3CC[C@H]4NC(=O)C=C[C@]4(C)[C@H]3CC[C@]12C | inactive | 
CC(=O)c1ccccn1 | inactive | 
Cc1ccc(C(=O)c2cc(O)c(O)c([N+](=O)[O-])c2)cc1 | inactive | 
COc1cccc2c1C(=O)c1c(O)c3c(c(O)c1C2=O)C[C@@](O)(C(=O)CO)C[C@@H]3O[C@H]1C[C@H](N)[C@H](O)[C@H](C)O1 | inactive | 
Nc1ccccc1N | inactive | 

SMILES | Potency | activity, negative = inhibition
CC(C)CC(C)(O)C#CC(C)(O)CC(C)C (stereo not given) | inactive | 
Cc1c(OCC(F)(F)F)ccnc1CS(=O)c1nc2ccccc2[nH]1 (stereo not given) | inactive | 
C#C[C@]1(O)CC[C@H]2[C@@H]3CCC4=Cc5oncc5C[C@]4(C)[C@H]3CC[C@@]21C | inactive | 
O=C1OC2(c3cc(Br)c(O)c(Br)c3Oc3c2cc(Br)c(O)c3Br)c2c(Cl)c(Cl)c(Cl)c(Cl)c21 | inactive | 
CCCCCCCCCC(=O)OC | inactive | 
C=C(C)C(=O)OCCOC(=O)C(=C)C | inactive | 
c1cc(-c2ccncc2)ccn1 | inactive | 
CCOCCOCCO | inactive | 
CCC(C)c1ccccc1O (stereo not given) | inactive | 
COc1cc([C@@H]2c3cc4c(cc3[C@H](O)[C@H]3COC(=O)[C@H]23)OCO4)cc(OC)c1OC | inactive | 
Cc1[nH]c(=O)c(C#N)cc1-c1ccncc1 | inactive | 
CC(CCC(=O)O)(c1ccc(O)cc1)c1ccc(O)cc1 | inactive | 
O=C(/C=C/c1ccccc1)OCc1ccccc1 | inactive | 
c1ccc2c(c1)Oc1ccccc1S2 | inactive | 
O=C(c1ccccc1)c1ccccc1O | inactive | 
O=C(/C=C/C=C/c1ccc2c(c1)OCO2)N1CCCCC1 | inactive | 
CCC(C)OC(=O)c1ccc(O)cc1 (stereo not given) | inactive | 
Cc1ccc2c(n1)Oc1ccc(C(C)C(=O)OCC(=O)N(C)C)cc1C2 (stereo not given) | inactive | 
Nc1ccc(Nc2ccccc2)cc1 | inactive | 
